According to PubChem BioAssay (NCI):
The panel holds about 83,000 compounds, 20% with a hit somewhere; the sample as a whole holds those more often.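 The test compound was applied at a single concentration to cells in 96-well plates for 48 hours, and percent growth was recorded.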 Active and inactive are the calls of the source. How the source made its calls: active means growth percent below 10; inactive means the rest.

Each compound was assayed on HCT-15 colon (assay: NCI-60 one-dose screen, 48 h (100 = growth as untreated, 0 = no growth, -100 = all killed)). Conditions: 10 µM unless noted.

Row | Compound | growth
1 | COc1ccc(C/C(=C(\C)c2ccc(OCCN3CCCC3)cc2)c2ccc(OCCN3CCCC3)cc2)cc1 | 11.9% (inactive)
2 | CCOC(=O)Oc1c(OC)cc(C(=O)c2ccc(OC)c(O)c2OC)cc1OC | 14.7% (inactive)
3 | CCCCOc1ccc(/C(C)=N/Nc2cc(C)nc3ccc(Br)cc23)cc1 | 7.75% (active)
4 | O=[N+]([O-])c1cc(Br)c2cccc3c2c1CC3 | 100% (inactive)
5 | CC(Oc1ccc(C(=O)O)cc1C(F)(F)F)c1ccc(Oc2ccccc2)cn1 (stereo unspecified) | 80.6% (inactive)
6 | CCN1CCN(CCNc2nccc(-c3c(-c4cccc(OC)c4)nc4occn34)n2)S1(=O)=O | 102% (inactive)
7 | Cn1c2ccccc2c2c3c(c4c5ccccc5n(C)c4c21)C(=O)OC3 | 96.7% (inactive)
8 | COc1cc2c(cc1OC)C(=O)/C(=C/c1cc(C)c(O)c(C)c1)S2 | 18.7% (inactive)
9 | O=C(/C=C/c1ccc(F)cc1)c1ccc(NC(=O)N2CCN(c3cc4c(cc3F)c(=O)c(C(=O)O)cn4C3CC3)CC2)cc1 | 101% (inactive)
10 | O=C1c2ccc3c4c(ccc(c24)C(=O)N1CCCNCc1ccccc1Cl)C(=O)N(CCCNCc1ccccc1Cl)C3=O | -46% (active)
11 | Cc1cccc(NC(=O)Nc2ccc(-n3cnc4cc(-c5ccc(O)cc5)ccc43)cc2)c1 | 18.8% (inactive)
12 | c1ccc(-c2cn3c(ccc4ccccc43)n2)cc1 | 30.6% (inactive)
13 | COc1cc2oc(-c3cccc(C(=O)Nc4ccccc4)c3)cc(=O)c2c(O)c1OC | 92.8% (inactive)
14 | Cc1ccc(/C=N/NC(=O)CSc2nc3ccccc3c(=O)n2Cc2ccc(S(N)(=O)=O)cc2)cc1 | 89.3% (inactive)
15 | C#CCNC(=O)c1cccc2c1cc(C)n2-c1nc2c(c(NCc3ccccc3)n1)CCCC2 | -60.1% (active)
16 | COc1ccccc1NC(=O)C1CC(c2ccc(F)cc2)=NO1 (stereo unspecified) | 99.2% (inactive)
17 | O=C1Nc2cc(-c3ccc(NC(=O)c4ccccc4)cc3)ccc2/C1=C/c1ccc[nH]1 | 87.9% (inactive)
18 | C=CC(=O)N[C@@H](/C=C/C(=O)OCC)Cc1ccc(-c2cc(Cl)cc(Cl)c2)cc1 | 15.2% (inactive)
19 | Cc1ccc(NC(=O)c2cc(-c3nc4ccccc4s3)c(=O)n(NS(=O)(=O)c3ccc(Cl)cc3)c2N)cc1 | 96% (inactive)

Row | Compound | growth
20 | O=C1Nc2cc(-c3ccc(NC(=O)C4CC4)cc3)ccc2/C1=C/c1ccc[nH]1 | 94.7% (inactive)
21 | O=S(=O)(NCCNc1nccc(-c2c(-c3cccc(F)c3)nc3sccn23)n1)c1ccccc1 | 25.8% (inactive)
22 | O=C(NCCNc1nccc(-c2c(-c3cccc(F)c3)nc3sccn23)n1)c1ccc(Cl)cc1 | 40.1% (inactive)
23 | COc1cc2oc(-c3cccc(C(=O)Nc4ccc(Cl)cc4)c3)cc(=O)c2c(O)c1OC | 70.2% (inactive)
24 | O=C1OC(Cc2ccccc2)C1c1ccccc1 (stereo unspecified) | 101% (inactive)
25 | CC(=O)Nc1ccc(-n2cnc3cc(-c4ccc(OCCN5CCCCC5)cc4)ccc32)cc1 | 43.6% (inactive)
26 | O=C(N/N=C/c1ccc(Oc2ccccc2)cc1)c1cnn2c1NC(c1ccccc1)C2 (stereo unspecified) | 33.9% (inactive)
27 | CCN(CC)CC[n+]1cc2cc(OC)c(OC)cc2c2ccc3cc4c(cc3c21)OCO4 | 32.9% (inactive)
28 | O=Cc1cc2ccccc2nc1Oc1ccc(C(F)(F)F)cc1 | 80.8% (inactive)
29 | Cc1cc2nc3c4cc(C=O)ccc4n(CCN(C)C)c3nc2cc1C | 2.81% (active)
30 | N#Cc1cccc(-c2ccc3c(c2)NC(=O)/C3=C\c2ccc[nH]2)c1 | 14.3% (inactive)
31 | CCc1c(Cl)nc(N)nc1Nc1ccc(C)c(C)c1 | 55.7% (inactive)
32 | COc1cc(NC(C)CCCNC(=O)CCC(=O)NCCCNCCCCCCCCCCNCCCNC(=O)CCC(=O)NCCCC(C)Nc2cc(OC)cc3cccnc23)c2ncccc2c1 (stereo unspecified) | 99.1% [8 µM] (inactive)
33 | Cc1ccccc1NS(=O)(=O)c1cccc(C(=O)Nc2ccc(Br)cc2)c1 | 37.3% [25 µM] (inactive)
34 | COc1cc(/C=C\C(=O)O)ccc1OCc1ccccc1 | 107% (inactive)
35 | CCCCCCCCOc1ccc(/C=N/Nc2cc(C)nc3ccc(Br)cc23)cc1 | 21% (inactive)
36 | S=c1cc(S)c2cc(Br)ccc2[nH]1 | 99.8% (inactive)
37 | CCOC(=O)CSc1nc2ccccc2c(=O)n1Cc1ccc(S(N)(=O)=O)cc1 | 100% (inactive)
38 | C=C1C(=O)O[C@H]2[C@H]1CC/C(COC(=O)NCc1c[nH]c3ccc(Cl)cc13)=C\CC[C@@]1(C)O[C@@H]21 | -60.2% (active)

Each compound was assayed on HT29 colon in the same assay as above. Conditions: 10 µM unless noted.

Row | Compound | growth
39 | COc1ccc(C/C(=C(\C)c2ccc(OCCN3CCCC3)cc2)c2ccc(OCCN3CCCC3)cc2)cc1 | -58.1% (active)
40 | CCOC(=O)Oc1c(OC)cc(C(=O)c2ccc(OC)c(O)c2OC)cc1OC | 29.5% (inactive)
41 | CCCCOc1ccc(/C(C)=N/Nc2cc(C)nc3ccc(Br)cc23)cc1 | 45.1% (inactive)
42 | O=[N+]([O-])c1cc(Br)c2cccc3c2c1CC3 | 108% (inactive)
43 | CC(Oc1ccc(C(=O)O)cc1C(F)(F)F)c1ccc(Oc2ccccc2)cn1 (stereo unspecified) | 121% (inactive)
44 | CCN1CCN(CCNc2nccc(-c3c(-c4cccc(OC)c4)nc4occn34)n2)S1(=O)=O | 50.3% (inactive)
45 | Cn1c2ccccc2c2c3c(c4c5ccccc5n(C)c4c21)C(=O)OC3 | 105% (inactive)
46 | COc1cc2c(cc1OC)C(=O)/C(=C/c1cc(C)c(O)c(C)c1)S2 | 83.2% (inactive)
47 | O=C(/C=C/c1ccc(F)cc1)c1ccc(NC(=O)N2CCN(c3cc4c(cc3F)c(=O)c(C(=O)O)cn4C3CC3)CC2)cc1 | 98% (inactive)
48 | O=C1c2ccc3c4c(ccc(c24)C(=O)N1CCCNCc1ccccc1Cl)C(=O)N(CCCNCc1ccccc1Cl)C3=O | -42.5% (active)
49 | Cc1cccc(NC(=O)Nc2ccc(-n3cnc4cc(-c5ccc(O)cc5)ccc43)cc2)c1 | 28.4% (inactive)
50 | c1ccc(-c2cn3c(ccc4ccccc43)n2)cc1 | 19.8% (inactive)
51 | COc1cc2oc(-c3cccc(C(=O)Nc4ccccc4)c3)cc(=O)c2c(O)c1OC | 54.2% (inactive)
52 | Cc1ccc(/C=N/NC(=O)CSc2nc3ccccc3c(=O)n2Cc2ccc(S(N)(=O)=O)cc2)cc1 | 86.3% (inactive)
53 | C#CCNC(=O)c1cccc2c1cc(C)n2-c1nc2c(c(NCc3ccccc3)n1)CCCC2 | 0.876% (active)
54 | COc1ccccc1NC(=O)C1CC(c2ccc(F)cc2)=NO1 (stereo unspecified) | 103% (inactive)
55 | O=C1Nc2cc(-c3ccc(NC(=O)c4ccccc4)cc3)ccc2/C1=C/c1ccc[nH]1 | 109% (inactive)
56 | C=CC(=O)N[C@@H](/C=C/C(=O)OCC)Cc1ccc(-c2cc(Cl)cc(Cl)c2)cc1 | 20.3% (inactive)
57 | Cc1ccc(NC(=O)c2cc(-c3nc4ccccc4s3)c(=O)n(NS(=O)(=O)c3ccc(Cl)cc3)c2N)cc1 | 108% (inactive)

Row | Compound | growth
58 | O=C1Nc2cc(-c3ccc(NC(=O)C4CC4)cc3)ccc2/C1=C/c1ccc[nH]1 | 101% (inactive)
59 | O=S(=O)(NCCNc1nccc(-c2c(-c3cccc(F)c3)nc3sccn23)n1)c1ccccc1 | 23.2% (inactive)
60 | O=C(NCCNc1nccc(-c2c(-c3cccc(F)c3)nc3sccn23)n1)c1ccc(Cl)cc1 | 35.2% (inactive)
61 | COc1cc2oc(-c3cccc(C(=O)Nc4ccc(Cl)cc4)c3)cc(=O)c2c(O)c1OC | 66.2% (inactive)
62 | O=C1OC(Cc2ccccc2)C1c1ccccc1 (stereo unspecified) | 106% (inactive)
63 | CC(=O)Nc1ccc(-n2cnc3cc(-c4ccc(OCCN5CCCCC5)cc4)ccc32)cc1 | 2.12% (active)
64 | O=C(N/N=C/c1ccc(Oc2ccccc2)cc1)c1cnn2c1NC(c1ccccc1)C2 (stereo unspecified) | 65.8% (inactive)
65 | CCN(CC)CC[n+]1cc2cc(OC)c(OC)cc2c2ccc3cc4c(cc3c21)OCO4 | -50.1% (active)
66 | O=Cc1cc2ccccc2nc1Oc1ccc(C(F)(F)F)cc1 | 94.1% (inactive)
67 | Cc1cc2nc3c4cc(C=O)ccc4n(CCN(C)C)c3nc2cc1C | 6.7% (active)
68 | N#Cc1cccc(-c2ccc3c(c2)NC(=O)/C3=C\c2ccc[nH]2)c1 | 53.7% (inactive)
69 | CCc1c(Cl)nc(N)nc1Nc1ccc(C)c(C)c1 | 102% (inactive)
70 | COc1cc(NC(C)CCCNC(=O)CCC(=O)NCCCNCCCCCCCCCCNCCCNC(=O)CCC(=O)NCCCC(C)Nc2cc(OC)cc3cccnc23)c2ncccc2c1 (stereo unspecified) | 73.6% [8 µM] (inactive)
71 | Cc1ccccc1NS(=O)(=O)c1cccc(C(=O)Nc2ccc(Br)cc2)c1 | 47.8% [25 µM] (inactive)
72 | COc1cc(/C=C\C(=O)O)ccc1OCc1ccccc1 | 105% (inactive)
73 | CCCCCCCCOc1ccc(/C=N/Nc2cc(C)nc3ccc(Br)cc23)cc1 | 11.9% (inactive)
74 | S=c1cc(S)c2cc(Br)ccc2[nH]1 | 96.9% (inactive)
75 | CCOC(=O)CSc1nc2ccccc2c(=O)n1Cc1ccc(S(N)(=O)=O)cc1 | 105% (inactive)
76 | C=C1C(=O)O[C@H]2[C@H]1CC/C(COC(=O)NCc1c[nH]c3ccc(Cl)cc13)=C\CC[C@@]1(C)O[C@@H]21 | -78.8% (active)
